# Reference: the supplement of paper PMC8728848
# About 410 targets per protein were measured; listed, in parts, are those with the strongest signals and a random draw of the rest.
# Tests used:
# Experiment in all cases: glycan array binding signal (z-score within array); higher = stronger binding
# Conditions in all cases: glycan notation: IUPAC condensed, linker removed
# [1] = biological target: Fuc(a1-2)Gal(b1-3)GlcNAc(b1-3)[Fuc(a1-3)[Gal(b1-4)]GlcNAc(b1-6)]Gal(b1-4)Glc
# Outline: (§1)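 Glycan array data were curated from 3228 arrays in the Consortium for Functional Glycomics database and kept only where the protein sequence was available. Glycan names were converted to IUPAC-condensed notation, and columns mapping to the same glycan were averaged. The binding signal is a within-array Z-score, averaged across arrays of the same protein sequence at different concentrations or buffers and across linkers. Negative Z-scores can be read as non-binding.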
# [2] = biological target: Fuc(a1-2)Gal(b1-3)GlcNAc(b1-3)[Neu5Ac(a2-6)Gal(b1-4)GlcNAc(b1-6)]Gal(b1-4)Glc
# Outline: as §1
# [3] = biological target: Fuc(a1-2)Gal(b1-4)[Fuc(a1-3)]GlcNAc(b1-3)GalNAc
# Outline: as §1
# [4] = biological target: Fuc(a1-2)[Gal(a1-3)]Gal(b1-3)GlcNAc(b1-2)Man(a1-3)[Fuc(a1-2)[Gal(a1-3)]Gal(b1-3)GlcNAc(b1-2)Man(a1-6)]Man(b1-4)GlcNAc(b1-4)[Fuc(a1-6)]GlcNAc
# Outline: as §1
# [5] = biological target: Fuc(a1-2)[GalNAc(a1-3)]Gal(b1-4)[Fuc(a1-3)]GlcNAc(b1-3)GalNAc
# Outline: as §1
# [6] = biological target: Fuc(a1-2)[GalNAc(a1-4)]Gal(b1-4)GlcNAc
# Outline: as §1
# [7] = biological target: Fuc(a1-3)[Gal(b1-4)]GlcNAc(b1-2)Man(a1-3)[Fuc(a1-3)[Gal(b1-4)]GlcNAc(b1-2)Man(a1-6)]Man(b1-4)GlcNAc(b1-4)[Fuc(a1-6)]GlcNAc
# Outline: as §1
# [8] = biological target: Fuc(a1-3)[Gal(b1-4)]GlcNAc(b1-6)GalNAc
# Outline: as §1
# [9] = biological target: Gal(a1-3)Fuc(a1-2)Gal(b1-4)GlcNAc(b1-3)[Gal(a1-3)Fuc(a1-2)Gal(b1-4)GlcNAc(b1-6)]GalNAc
# Outline: as §1
# [10] = biological target: Gal(a1-3)Gal(b1-4)[Fuc(a1-3)]GlcNAc
# Outline: as §1
# [11] = biological target: Gal(a1-3)GalNAc
# Outline: as §1
# [12] = biological target: Gal(b1-4)GlcNAc(b1-2)Man(a1-3)[Gal(b1-4)GlcNAc(b1-2)Man(a1-6)]Man(b1-4)GlcNAc(b1-4)[Fuc(a1-6)]GlcNAc
# Outline: as §1
# [13] = biological target: Gal(b1-4)GlcNAc(b1-2)[Gal(b1-4)GlcNAc(b1-6)]Man(a1-6)[Gal(b1-4)GlcNAc(b1-2)Man(a1-3)]Man(b1-4)GlcNAc(b1-4)GlcNAc
# Outline: as §1
# [14] = biological target: Gal(b1-4)GlcNAc(b1-3)Gal(b1-4)GlcNAc
# Outline: as §1
# [15] = biological target: Gal(b1-6)Gal
# Outline: as §1
# [16] = biological target: Gal3S(b1-4)[Fuc(a1-3)]Glc6S
# Outline: as §1
# [17] = biological target: Gal4S(b1-4)GlcNAc
# Outline: as §1
# [18] = biological target: Gal6S(b1-4)Glc
# Outline: as §1
# [19] = biological target: Gal6S(b1-4)GlcNAc
# Outline: as §1
# [20] = biological target: Glc(a1-4)Glc
# Outline: as §1
# [21] = biological target: GlcNAc(a1-4)Gal(b1-3)GlcNAc
# Outline: as §1
# [22] = biological target: GlcNAc(a1-4)Gal(b1-4)GlcNAc(b1-3)Gal(b1-4)GlcNAc
# Outline: as §1
# [23] = biological target: GlcNAc(a1-4)Gal(b1-4)GlcNAc(b1-3)Gal(b1-4)[Fuc(a1-3)]GlcNAc(b1-3)Gal(b1-4)[Fuc(a1-3)]GlcNAc
# Outline: as §1
# [24] = biological target: GlcNAc(b1-3)[GlcNAc(b1-6)]GalNAc
# Outline: as §1
# [25] = biological target: Kdn(a2-3)Gal(b1-3)GlcNAc
# Outline: as §1
# [26] = biological target: Man(a1-2)Man(a1-3)[Man(a1-2)Man(a1-6)]Man(a1-6)[Man(a1-2)Man(a1-2)Man(a1-3)]Man
# Outline: as §1
# [27] = biological target: Man(a1-2)Man(a1-3)[Man(a1-2)Man(a1-6)]Man(a1-6)[Man(a1-2)Man(a1-2)Man(a1-3)]Man(b1-4)GlcNAc(b1-4)GlcNAc
# Outline: as §1
# [28] = biological target: Man(a1-2)Man(a1-6)[Man(a1-3)]Man(a1-6)[Man(a1-2)Man(a1-2)Man(a1-3)]Man(b1-4)GlcNAc(b1-4)GlcNAc
# Outline: as §1
# [29] = biological target: Neu5Ac(a2-3)Gal(b1-3)GlcNAc(b1-3)GalNAc
# Outline: as §1
# [30] = biological target: Neu5Ac(a2-3)Gal(b1-4)[Fuc(a1-3)]GlcNAc(b1-3)GalNAc
# Outline: as §1
binder,measurement,setting,value
"NanI (Corynebacterium diphtheriae), C6JSW7 (protein) MTNTLESNPMTTTTGALTITFATTCDGPLAHIPHHLDLNIIHGRIQGTTAHRRIDAEDPDGLDDGLPHHLCLSVDTTGTHLFIDGYEAFSTTQTEWFDTSELTLNPHGDLTIIDHQILNHAPTPRQARNLAPAAEPLVWFAGSHLSTRDTQRISHLTHGSLRLLMKTRGTGQGGVAFQAHTINGDLTLEIIDGTLIFSVRCHDEDYVRITAPGRWDDGQIYDVVIVCGRGATDIYVDGQQLIHSPGAAFFNDLSGELSVHIGTAASGVRLFGEVQSGMIYPHVFNHHQVQRLATVEPIATQALFDCLLDGAQSYRIPSLITTDSGVIIAGADKRVSIANDAPNDIDFVLRRSVDGGRTWQPPRTILQLPDTACVTDSVLLQDHTTGRIFAFLDQFPAGIGQPNAAFGTGFDADGNRIGHFADGSTCTMPREVDQLEASFFSDPHTAPPGIVFQHPSCHLWMLTSDDDGLTWSTPRDLTPDVKEEWMRFCGTSPGNGIQLQRDTHAGRLLIPMYYTKGDQFFAAALYSDDHGDTWHRGESPDLEMYESTLVEASDGSVLLWARNQHPSGAVAHARSTDGGHSWSQVTFNPNVPEIFSQPNALRVTNPDGIIFANASQLLPFRGRGVLRMSTNDGASWQHNRVFNPRHYVYQCMTQLPDGSIGLLWEREMQGLFFSIIPMTWIMQGYAL",glycan array binding signal (z-score),[1],0.007
same,glycan array binding signal (z-score),[2],0.292
same,glycan array binding signal (z-score),[3],6.81
same,glycan array binding signal (z-score),[4],0.442
same,glycan array binding signal (z-score),[5],3.26
same,glycan array binding signal (z-score),[6],-0.77
same,glycan array binding signal (z-score),[7],4.32
same,glycan array binding signal (z-score),[8],3.36
same,glycan array binding signal (z-score),[9],0.813
same,glycan array binding signal (z-score),[10],-1.04
same,glycan array binding signal (z-score),[11],-0.16
same,glycan array binding signal (z-score),[12],0.309
same,glycan array binding signal (z-score),[13],8.52
same,glycan array binding signal (z-score),[14],-0.586
same,glycan array binding signal (z-score),[15],0.892
same,glycan array binding signal (z-score),[16],-0.197
same,glycan array binding signal (z-score),[17],-0.503
same,glycan array binding signal (z-score),[18],-0.205
same,glycan array binding signal (z-score),[19],-0.815
same,glycan array binding signal (z-score),[20],-0.173
same,glycan array binding signal (z-score),[21],-0.205
same,glycan array binding signal (z-score),[22],4.05
same,glycan array binding signal (z-score),[23],9.15
same,glycan array binding signal (z-score),[24],-0.477
same,glycan array binding signal (z-score),[25],0.075
same,glycan array binding signal (z-score),[26],0.157
same,glycan array binding signal (z-score),[27],-0.074
same,glycan array binding signal (z-score),[28],1.28
same,glycan array binding signal (z-score),[29],-0.319
same,glycan array binding signal (z-score),[30],3.03
